In general, AC50 refers to the midpoint of the concentration-response curve, whichever way the signal moves.

The record followed here is PubChem BioAssay (EPA / NIEHS).

Records with an inconclusive call do not appear. Activity calls are given as the source filed them. The calls were made as follows: active = hit-call score of the fitted dose curve at least 0.9, where 1 is the maximum; inconclusive = response in the unintended direction; inactive = score below 0.9.

Read-out in assay [1]: ABC Transporter (ABCB1), ABCB1 (gene 5243)
Description: CLD_ABCB1_24hr: CellzDirect (CLD) Gene Expression Assay for ABC Transporter (ABCB1) at 24 hours (AID 2283684).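 As to AC50: potency for increase in ABCB1 mRNA relative to DMSO vehicle.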 In outline: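 Primary human hepatocytes, two donor preparations, dosed daily with fresh solutions; vehicle 0.2% DMSO; harvested at 24 h. ABCB1 mRNA measured by quantitative nuclease protection assay (chemiluminescence); morphology-based cytotoxicity annotated.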

Read-out in assay [2]: Cytochrome P450 2B6 (Homo sapiens) (UniProt P20813)
Description: CLD_CYP2B6_24hr: CellzDirect (CLD) Gene Expression Assay for xenobiotic metabolism (CYP2B6) at 24 hours (AID 2283686). In a few lines:
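Primary human hepatocytes dosed daily for two days with fresh solutions, harvested at 24 hours; mRNA induction quantified by qNPA chemiluminescence, gain of signal vs 0.2% DMSO vehicle. Cytotoxicity annotated from phase-contrast morphology.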

Read-out in assay [3]: Cytochrome P450 2C19 (Homo sapiens) (UniProt P33261)
Put plainly: CLD_CYP2C19_24hr: CellzDirect (CLD) Gene Expression Assay for xenobiotic metabolism (CYP2C19) at 24 hours (AID 2283687).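 Also: activity means mRNA induction above DMSO vehicle baseline.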 In a few lines:
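Primary human hepatocytes (two donor preparations) dosed daily with fresh test chemical in 0.2% DMSO vehicle; CYP2C19 mRNA induction measured at 24 h by quantitative nuclease protection assay with chemiluminescence, fitted for gain of signal versus DMSO.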

Read-out in assay [4]: Cytochrome P450 2C9 (Homo sapiens) (UniProt P11712)
Put plainly: CLD_CYP2C9_24hr: CellzDirect (CLD) Gene Expression Assay for xenobiotic metabolism (CYP2C9) at 24 hours (AID 2283688). In a few lines:
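Primary human hepatocytes from two donor preparations, dosed daily for two days at multiple concentrations; vehicle 0.2% DMSO. CYP2C9 mRNA induction at 24 h measured by qNPA chemiluminescence relative to DMSO; cytotoxicity annotated from morphology.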

Read-out in assay [5]: Glyceraldehyde-3-phosphate dehydrogenase (Homo sapiens) (UniProt P04406)
Description: CLD_GAPDH_24hr: CellzDirect (CLD) Gene Expression Assay for Baseline Control (Glyceraldehyde 3-phosphate dehydrogenase) at 24 hours (AID 2283692). In a few lines: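 Primary human hepatocytes (two donor preparations) dosed daily for two days, 0.2% DMSO vehicle; GAPDH mRNA measured at 24 h by qNPA chemiluminescence as a background control, gain-of-signal fitted against DMSO.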

Read-out in assay [6]: xenobiotic metabolism (CYP1A2), CYP1A2 (gene 1544)
Put plainly: CLD_CYP1A2_24hr: CellzDirect (CLD) Gene Expression Assay for xenobiotic metabolism (CYP1A2) at 24 hours (AID 2283683). In a few lines: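 Primary human hepatocytes from two donor preparations dosed daily with multiple concentrations of chemical, 0.2% DMSO vehicle. CYP1A2 mRNA at 24 h quantified by qNPA chemiluminescence; gain of signal analyzed relative to DMSO. Cytotoxicity flagged by phase-contrast morphology.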

Read-out in assay [7]: Cytochrome P450 3A4 (Homo sapiens) (UniProt P08684)
Put plainly: CLD_CYP3A4_24hr: CellzDirect (CLD) Gene Expression Assay for xenobiotic metabolism (CYP3A4) at 24 hours (AID 2283689). In a few lines:
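Primary human hepatocytes from two donors dosed daily with fresh compound for two days, 0.2% DMSO vehicle. CYP3A4 mRNA at 24 hr by qNPA chemiluminescence; gain-of-signal fit versus DMSO, cytotoxicity flagged by morphology.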

Read-out in assay [8]: Broad substrate specificity ATP-binding cassette transporter ABCG2 (Homo sapiens) (UniProt Q9UNQ0)
Description: CLD_ABCG2_24hr: CellzDirect (CLD) Gene Expression Assay for ABC Transporter (ABCG2) at 24 hours (AID 2283685). In a few lines:
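Primary human hepatocytes were dosed daily with ToxCast chemicals at multiple concentrations (vehicle 0.2% DMSO). ABCG2 mRNA was measured at 24 h by qNPA chemiluminescence; induction was scored as gain of signal versus DMSO.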

Broad substrate specificity ATP-binding cassette transporter ABCG2 (Homo sapiens), sequence (Q9UNQ0 whole entry, looked up): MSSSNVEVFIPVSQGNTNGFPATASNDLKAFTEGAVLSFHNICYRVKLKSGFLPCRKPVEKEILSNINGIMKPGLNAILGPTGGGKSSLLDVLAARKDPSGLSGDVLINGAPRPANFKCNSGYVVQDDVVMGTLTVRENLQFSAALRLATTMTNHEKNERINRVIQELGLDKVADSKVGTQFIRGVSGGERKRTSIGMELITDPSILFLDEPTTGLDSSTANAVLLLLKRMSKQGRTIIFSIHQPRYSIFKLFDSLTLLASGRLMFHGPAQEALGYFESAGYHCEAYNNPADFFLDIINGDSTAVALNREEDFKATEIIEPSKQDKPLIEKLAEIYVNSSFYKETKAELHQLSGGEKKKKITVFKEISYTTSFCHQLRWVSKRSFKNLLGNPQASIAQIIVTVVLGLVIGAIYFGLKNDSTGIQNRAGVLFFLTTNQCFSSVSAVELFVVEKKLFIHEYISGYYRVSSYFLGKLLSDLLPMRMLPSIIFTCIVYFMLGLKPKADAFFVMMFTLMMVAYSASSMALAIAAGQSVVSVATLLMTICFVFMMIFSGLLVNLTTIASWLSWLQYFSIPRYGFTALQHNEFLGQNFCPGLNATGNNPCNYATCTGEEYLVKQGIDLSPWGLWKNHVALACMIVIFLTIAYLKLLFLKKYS
Glyceraldehyde-3-phosphate dehydrogenase (Homo sapiens), sequence (P04406 whole entry, looked up): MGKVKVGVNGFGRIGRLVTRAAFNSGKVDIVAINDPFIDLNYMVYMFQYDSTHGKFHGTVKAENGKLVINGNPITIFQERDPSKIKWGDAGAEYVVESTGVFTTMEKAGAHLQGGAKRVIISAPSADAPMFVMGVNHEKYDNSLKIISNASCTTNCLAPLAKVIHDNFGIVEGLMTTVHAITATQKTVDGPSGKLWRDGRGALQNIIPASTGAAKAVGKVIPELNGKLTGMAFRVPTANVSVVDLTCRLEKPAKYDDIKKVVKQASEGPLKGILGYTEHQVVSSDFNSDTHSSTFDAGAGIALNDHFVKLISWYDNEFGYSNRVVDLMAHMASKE
Cytochrome P450 2C19 (Homo sapiens), sequence (P33261 whole entry, looked up): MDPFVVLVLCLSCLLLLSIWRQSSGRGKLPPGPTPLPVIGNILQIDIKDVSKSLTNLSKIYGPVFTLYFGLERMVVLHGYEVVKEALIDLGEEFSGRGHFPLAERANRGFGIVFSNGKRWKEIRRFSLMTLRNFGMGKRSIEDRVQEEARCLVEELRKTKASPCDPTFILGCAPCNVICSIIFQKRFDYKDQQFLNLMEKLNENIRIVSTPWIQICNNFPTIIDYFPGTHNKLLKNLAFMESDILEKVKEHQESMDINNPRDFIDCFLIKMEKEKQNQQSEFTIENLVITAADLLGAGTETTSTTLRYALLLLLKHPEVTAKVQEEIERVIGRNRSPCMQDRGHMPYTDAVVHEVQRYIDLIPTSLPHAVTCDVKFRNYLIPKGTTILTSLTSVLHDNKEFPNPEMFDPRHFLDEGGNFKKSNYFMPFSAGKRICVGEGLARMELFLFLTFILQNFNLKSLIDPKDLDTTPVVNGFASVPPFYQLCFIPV
Cytochrome P450 3A4 (Homo sapiens), sequence (P08684 whole entry, looked up): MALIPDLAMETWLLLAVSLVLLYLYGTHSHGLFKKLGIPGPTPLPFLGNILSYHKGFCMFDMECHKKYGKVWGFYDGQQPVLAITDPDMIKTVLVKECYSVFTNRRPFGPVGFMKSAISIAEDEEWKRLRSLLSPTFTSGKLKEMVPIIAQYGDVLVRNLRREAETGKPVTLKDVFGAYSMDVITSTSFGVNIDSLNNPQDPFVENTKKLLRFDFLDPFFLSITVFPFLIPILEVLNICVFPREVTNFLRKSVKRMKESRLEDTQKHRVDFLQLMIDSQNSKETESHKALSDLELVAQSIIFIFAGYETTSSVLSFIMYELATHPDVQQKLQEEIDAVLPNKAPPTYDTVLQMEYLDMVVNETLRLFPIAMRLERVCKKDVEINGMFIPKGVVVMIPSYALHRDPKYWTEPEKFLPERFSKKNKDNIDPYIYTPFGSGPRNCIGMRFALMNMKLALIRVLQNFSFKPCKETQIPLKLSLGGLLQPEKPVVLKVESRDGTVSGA

On to `CC(C)C1(C)N=C(c2ncccc2C(=O)O)NC1=O` (configuration not stated), for which the outcome in assay [1], in assay [3], in assay [4] and in assay [5] was inactive. The AC50 in assay [2] is 0.671 nM (active).
For `N#CN=C1SCCN1Cc1ccc(Cl)nc1`, the compound was classed as inactive in assay [6], in assay [1], in assay [3], in assay [4] and in assay [5].
Consider `CCSC(=O)N1CCCCCC1`, for which the outcome in assay [1], in assay [3] and in assay [4] was inactive. Also, in assay [2], the AC50 is 302 nM (active).
Take `CCOc1nc(F)cc2nc(S(=O)(=O)Nc3c(Cl)cccc3Cl)nn12`: the compound was classed as inactive in assay [6], in assay [1], in assay [4] and in assay [5]. For the same compound, the AC50 in assay [2] was 6270 nM (active).
Consider `CO/N=C(/C1=NOCCO1)c1ccccc1Oc1ncnc(Oc2ccccc2Cl)c1F`, for which the result in assay [6], in assay [1], in assay [2], in assay [4], in assay [7] and in assay [5] was inactive.
With `CCCCC(O)(Cn1cncn1)c1ccc(Cl)cc1Cl` (configuration not stated), the AC50 in assay [1] was 31900 nM (active); in assay [7] it was 1130 nM (active). Moreover, the outcome in assay [8] was inactive.
Take `O=C(O)c1c(Cl)ccc2cc(Cl)cnc12`: the result in assay [6], in assay [1], in assay [3], in assay [4] and in assay [5] was inactive.
For the compound `Nc1cnn(-c2ccccc2)c(=O)c1Cl`, the outcome in assay [1], in assay [8], in assay [4] and in assay [5] was inactive.
`O=P(O)(O)CCCl`: the result in assay [6], in assay [1], in assay [3] and in assay [5] was inactive.
`Cc1ccc(N=CN(C)C=Nc2ccc(C)cc2C)c(C)c1`: the compound was called inactive in assay [6], in assay [2] and in assay [5]. In assay [1], the AC50 was 28200 nM (active).
`O=C(Nc1ccccc1-c1ccc(Cl)cc1)c1cccnc1Cl`: the compound was called inactive in assay [1]. Also, the AC50 in assay [2] is 427 nM (active).
Consider `CCCCOCN(C(=O)CCl)c1c(CC)cccc1CC`, for which the compound was classed as inactive in assay [6], in assay [1], in assay [3] and in assay [4]. For the same compound, the AC50 in assay [2] is 1110 nM (active).
Regarding `OC(c1ccc(Cl)cc1)(c1ccc(Cl)cc1)C(Cl)(Cl)Cl`, the compound was called inactive in assay [6], in assay [8] and in assay [4]. Further, the AC50 was 4080 nM (active) in assay [2] and 4090 nM (active) in assay [7].
